Source: PubChem BioAssay (Tox21)
Inconclusive results are not listed. Calls of active or inactive are those of the source. Unless noted, calls come from the whole dose curve; as a rule, active = well fitted curve in the direction sought with a large enough effect in the repeat runs; inconclusive = weak or mixed curves; inactive = no such curve, though single readings can be large; an effect the other way counts as inactive or inconclusive.

Columns and labels:
[1] = qHTS RealTime-Glo MT Cell Viability Assay in HEK293 cells - 24 hour (AID 1224886); note: top concentration of the series differs between compounds; nearly all actives have a fitted effect of over 50% in size
Outline: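 HEK293 cells were seeded at 600 cells/well together with NanoLuc luciferase and cell-permeant prosubstrate, preincubated 5 h at 37 C/5% CO2, then given compound in DMSO by pintool. Luminescence from viable-cell prosubstrate reduction was read repeatedly over 40 h.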

[2] = qHTS RealTime-Glo MT Cell Viability Assay in HEK293 cells - 8 hour (AID 1224887); note: top concentration of the series differs between compounds; nearly all actives have a fitted effect of over 50% in size
Outline: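 Real-time viability in HEK293: signal arises when living cells convert a prosubstrate for NanoLuc in the medium, so luminescence tracks viable cell number. Compound (23 nL, DMSO) added 5 h post-seeding; kinetic reads at 0–40 h, 37 C.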

[3] = qHTS RealTime-Glo MT Cell Viability Assay in HepG2 cells - 0 hour (AID 1224889); note: nearly all actives have a fitted effect of over 50% in size
Outline: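 HepG2 cells were seeded at 600 cells/well together with NanoLuc luciferase and a cell-permeant prosubstrate, preincubated 5 h at 37 C/5% CO2, then pin-dosed with compounds in DMSO. Nonlytic luminescence from viable cells was read at each time point.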

[4] = A CellTox Green Cytotoxicity Assay to monitor cytotoxicity in HepG2 cells - 8 hour (AID 1224890); note: nearly all actives have a fitted effect of over 45% in size
Outline: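 Cells and non-lytic dye reagent are dispensed together (600 HepG2 cells/well) and incubated 5 h before DMSO compound transfer. Kinetic fluorescence is then recorded in the same wells during 40 h at 37 C.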

[5] = qHTS assay to identify small molecule antagonists of the estrogen receptor alpha (ER-alpha) signaling pathway using the BG1 cell line in the presence of 0.1 nM 17-beta-estradiol - cell viability counter screen (AID 1259241); note: nearly all actives have a fitted effect of over 40% in size
Outline: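 Measures cytotoxicity alongside the ER-alpha antagonist readout: VM7Luc4E2 cells, charcoal-stripped serum, 0.1 nM 17beta-estradiol final, 22 hr compound incubation at 37C, CellTiter-Fluor fluorescence.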

[6] = qHTS assay to identify small molecule antagonists of the androgen receptor (AR) signaling pathway using the MDA cell line in the presence of 0.5 nM R1881 - cell viability counter screen (AID 1259242); note: nearly all actives have a fitted effect of over 45% in size
Outline: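 Steps: plate MDA-kb2 cells, rest 5 hr at 37C without CO2; pin in compounds in DMSO; add R1881 to 0.5 nM final; incubate 16 hr; add CellTiter-Fluor, 30 min; read fluorescence.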

[7] = target: Estrogen receptor (Homo sapiens) (UniProt P03372); assay: qHTS assay to identify small molecule antagonists of the estrogen receptor alpha (ER-alpha) signaling pathway using the BG1 cell line in the presence of 0.1 nM 17-beta-estradiol (AID 1259244); note: nearly all actives have a fitted effect of over 50% in size
Sequence of Estrogen receptor (Homo sapiens) (P03372 whole entry, looked up): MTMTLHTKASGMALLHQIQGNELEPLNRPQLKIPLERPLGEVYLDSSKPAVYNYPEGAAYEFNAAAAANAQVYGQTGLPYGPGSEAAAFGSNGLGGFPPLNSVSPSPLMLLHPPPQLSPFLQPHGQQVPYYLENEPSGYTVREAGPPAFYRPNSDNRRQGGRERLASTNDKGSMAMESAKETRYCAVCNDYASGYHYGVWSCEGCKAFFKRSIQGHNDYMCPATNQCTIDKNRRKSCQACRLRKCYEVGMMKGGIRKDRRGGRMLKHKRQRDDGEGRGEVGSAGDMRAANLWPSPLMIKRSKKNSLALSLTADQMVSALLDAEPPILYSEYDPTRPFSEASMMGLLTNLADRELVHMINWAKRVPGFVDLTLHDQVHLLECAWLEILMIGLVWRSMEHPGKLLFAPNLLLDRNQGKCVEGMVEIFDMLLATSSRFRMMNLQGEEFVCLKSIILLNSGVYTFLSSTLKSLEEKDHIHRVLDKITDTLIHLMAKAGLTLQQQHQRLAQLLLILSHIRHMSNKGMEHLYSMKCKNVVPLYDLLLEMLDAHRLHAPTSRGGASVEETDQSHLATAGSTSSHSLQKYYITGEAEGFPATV
Outline: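 Antagonist mode: compounds in DMSO are pinned onto VM7Luc4E2 reporter cells, 0.1 nM final 17beta-estradiol is added, and after 22 h at 37C luciferase luminescence is measured with ONE-Glo.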

[8] = qHTS assay to identify small molecule HDAC inhibitors (AID 1259364);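 note: wild-type HCT-116 cells with endogenous class I/II HDAC activity; top concentration of the series differs between compounds; nearly all actives have a fitted effect of over 45% in size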
Outline: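 Cells (HCT-116, wild type) are seeded at 1,500 per well, incubated overnight, treated with compound in DMSO for 2 hr, then developed with HDAC-Glo I/II reagent for 30 min at room temperature.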

[9] = qHTS assay to identify small molecule HDAC inhibitors - cell viability counter screen (AID 1259365)
Outline: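 Following a 2hr exposure of overnight-plated wild-type HCT-116 cells to DMSO-delivered compounds, CellTiter-Glo was added and luminescence recorded after 30min at room temperature.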

[10] = qHTS assay to identify small molecule agonists of the sonic hedgehog signaling (Shh) pathway - cell viability counter screen (AID 1259366); note: nearly all actives have a fitted effect of over 50% in size; note: potency is the fitted concentration of half-maximal effect
Outline: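 After a 4hr attachment at 37C, NIH/3T3 cells bearing an integrated Gli1-driven luciferase reporter were dosed with compounds. Treatment lasted 24hr, with the final hour including CellTiter-Fluor for a fluorescence viability measurement.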

[11] = qHTS assay to identify small molecule antagonists of the sonic hedgehog signaling (Shh) pathway - cell viability counter screen (AID 1259367); note: nearly all actives have a fitted effect of over 55% in size; note: potency is the fitted concentration of half-maximal effect
Outline: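 Fluorescence read-out (CellTiter-Fluor, 1 hr at 37C) taken after 23 hr compound treatment of 3T3 Gli1-Luc cells stimulated with conditioned medium. Cells were seeded at 2,000 per well and pre-incubated 4 hr.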

[12] = qHTS assay to identify small molecule agonists of the sonic hedgehog signaling (Shh) pathway (AID 1259368; calls by dose curve;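 note: NIH/3T3-derived 3T3Gli1-Luc cells carrying a stable Gli1-driven firefly luciferase reporter; series mostly up to about 92 µM; nearly all actives have a fitted effect of over 15% in size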)
Outline: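 Cells of a mouse NIH/3T3 clone stably expressing luciferase under the Gli1 transcriptional response element are exposed to test chemicals for 24 hr at 37 C. Pathway activation is detected as a rise in luminescence.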

[13] = qHTS assay to identify small molecule antagonists of the sonic hedgehog signaling (Shh) pathway (AID 1259369; calls by dose curve; note: nearly all actives have a fitted effect of over 45% in size)
Outline: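 Cells are plated and held 4hr at 37 C, compounds (DMSO) are pinned in, conditioned medium is added to stimulate the pathway, and after 24hr luciferase reagent is added for 30min before luminescence is read.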

[14] = target: Estrogen receptor beta (Homo sapiens) (UniProt Q92731); assay: qHTS assay to identify small molecule agonists of the estrogen receptor beta (ER-beta) signaling pathway (AID 1259377; active = well fitted activation curve with a large enough effect in the signal ratio in the repeat runs, not every such curve was filed as active; the % refers to the signal ratio)
Sequence of Estrogen receptor beta (Homo sapiens) (Q92731 whole entry, looked up): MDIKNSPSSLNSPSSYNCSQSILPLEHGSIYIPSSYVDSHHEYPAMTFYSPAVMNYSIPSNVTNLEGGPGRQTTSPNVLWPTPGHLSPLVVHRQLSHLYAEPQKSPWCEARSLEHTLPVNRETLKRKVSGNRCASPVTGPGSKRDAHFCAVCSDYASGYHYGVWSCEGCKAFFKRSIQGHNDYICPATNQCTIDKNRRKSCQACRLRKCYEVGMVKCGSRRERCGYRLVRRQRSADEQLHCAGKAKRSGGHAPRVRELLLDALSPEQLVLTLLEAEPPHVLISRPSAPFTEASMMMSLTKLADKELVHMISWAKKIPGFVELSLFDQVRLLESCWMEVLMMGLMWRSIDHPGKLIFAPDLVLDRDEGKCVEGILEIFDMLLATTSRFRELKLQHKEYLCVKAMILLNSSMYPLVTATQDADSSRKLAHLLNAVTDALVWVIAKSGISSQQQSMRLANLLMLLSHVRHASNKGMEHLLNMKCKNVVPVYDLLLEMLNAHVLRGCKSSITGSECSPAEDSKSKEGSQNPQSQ
Outline: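 In HEK293T cells bearing a UAS-beta-lactamase reporter under ER-beta control, DMSO-delivered compounds were incubated for 16 hr at 37C. Activity was detected as fluorescence 2 hours after LiveBLAzer B/G FRET substrate addition.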

[15] = qHTS assay to identify small molecule agonists of the androgen receptor (AR) signaling pathway in the presence of an antagonist - cell viability counter screen (AID 1259379);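 note: MDA-kb2 human breast cancer cells carrying an MMTV luciferase reporter; series mostly up to about 92 µM; nearly all actives have a fitted effect of over 25% in size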
Outline: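 Cytotoxicity is assessed by CellTiter-Fluor in MDA-kb2 cells carrying an MMTV-driven luciferase reporter. Cells receive 3.0uM nilutamide plus compounds at 15 concentrations and incubate 16 hr at 37C without CO2 before fluorescence reading.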

[16] = qHTS assay to identify small molecule agonists of the estrogen receptor beta (ER-beta) signaling pathway - cell viability counter screen (AID 1259380); note: nearly all actives have a fitted effect of over 30% in size
Outline: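 Cytotoxicity is measured in parallel with the reporter screen: after 16 hr compound exposure at 37C and a 2 hr LiveBLAzer step, CellTiter-Glo is added to the same ER-beta-UAS-bla HEK293T wells and luminescence read after 30 min.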

[17] = target: Estrogen receptor beta (Homo sapiens) (UniProt Q92731); assay: qHTS assay to identify small molecule antagonists of the estrogen receptor beta (ER-beta) signaling pathway (AID 1259378; active = well fitted inhibition curve with a large enough effect in the signal ratio in the repeat runs, not every such curve was filed as active; the % refers to the signal ratio)
Outline: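 ER-beta-UAS-bla HEK293T cells in 2% charcoal-stripped FBS medium treated with compound plus 1nM final 17-beta-estradiol for 16 hr at 37C. Beta-lactamase reporter read by FRET substrate fluorescence after 2 hours at room temperature.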

[18] = qHTS assay to identify small molecule phospholipidosis (PLD) inducers (AID 1259344; active = well fitted curve in the direction sought with a large enough effect; an effect the other way counts as inactive or inconclusive)
Outline: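 Read-out is LipidTOX Red fluorescence (ex 595/em 615) imaged in HepG2 cells after 24 h compound exposure at 37 C, with Hoechst nuclear counterstain (ex 352/em 461) allowing per-cell normalisation.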

[19] = A CellTox Green Cytotoxicity Assay to monitor cytotoxicity in HEK293 cells - 16 hour (AID 1224888); note: nearly all actives have a fitted effect of over 35% in size
Outline: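 Cells (HEK293, 600/well) and dye reagent are dispensed together. After 5 h at 37 C, 23 nL compound is pinned in. Plates stay at 37 C for 40 h with fluorescence read at 0h, 8h, 16h, 24h, 32h and 40h.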

[20] = target: Androgen receptor (Homo sapiens) (UniProt P10275); assay: qHTS assay to identify small molecule antagonists of the androgen receptor (AR) signaling pathway using the MDA cell line in the presence of 0.5 nM R1881 (AID 1259243); note: nearly all actives have a fitted effect of over 50% in size
Sequence of Androgen receptor (Homo sapiens) (P10275 whole entry, looked up): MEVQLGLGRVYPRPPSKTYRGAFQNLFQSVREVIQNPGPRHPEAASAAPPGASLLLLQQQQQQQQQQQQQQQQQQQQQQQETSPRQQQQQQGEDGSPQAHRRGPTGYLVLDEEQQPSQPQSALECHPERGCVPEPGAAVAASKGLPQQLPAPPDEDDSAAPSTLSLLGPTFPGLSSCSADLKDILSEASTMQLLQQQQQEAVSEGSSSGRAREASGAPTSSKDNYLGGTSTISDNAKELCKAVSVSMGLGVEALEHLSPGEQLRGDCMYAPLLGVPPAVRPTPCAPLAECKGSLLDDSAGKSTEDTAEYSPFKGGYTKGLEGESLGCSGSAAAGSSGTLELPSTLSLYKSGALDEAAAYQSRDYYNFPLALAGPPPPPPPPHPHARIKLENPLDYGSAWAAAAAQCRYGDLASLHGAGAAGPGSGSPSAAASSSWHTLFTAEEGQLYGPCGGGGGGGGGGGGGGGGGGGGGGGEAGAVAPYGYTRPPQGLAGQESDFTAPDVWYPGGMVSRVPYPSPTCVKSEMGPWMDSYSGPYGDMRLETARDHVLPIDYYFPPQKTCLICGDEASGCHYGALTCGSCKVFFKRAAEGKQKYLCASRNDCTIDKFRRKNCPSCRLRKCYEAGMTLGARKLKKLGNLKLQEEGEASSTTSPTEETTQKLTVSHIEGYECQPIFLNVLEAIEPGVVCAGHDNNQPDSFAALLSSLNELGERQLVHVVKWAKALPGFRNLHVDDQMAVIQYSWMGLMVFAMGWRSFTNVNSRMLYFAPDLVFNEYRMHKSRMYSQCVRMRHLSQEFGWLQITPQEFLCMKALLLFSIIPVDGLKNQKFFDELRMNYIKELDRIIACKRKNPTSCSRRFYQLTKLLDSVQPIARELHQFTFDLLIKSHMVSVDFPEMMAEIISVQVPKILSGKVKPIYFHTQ
Outline: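 Stably transfected MDA-kb2 cells express luciferase from an MMTV promoter bearing both AR and GR response elements. Compounds plus 0.5 nM R1881 (final) were incubated 16 hr at 37C without CO2, then luminescence measured.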
% is set by controls: 0 for no effect and ±100 for the full control effect.

O=[Si]=O
inactive: Potency [1] | Potency [2] | Potency [3] | Potency [4] | Potency [5] | Potency [6] | Potency [7] | Potency [8] | outcome [9] | Potency [10] | Potency [11] | outcome [12] | Potency [13] | Potency [14] | Potency [15] | outcome [16]

COC(/C=C(\C)CCC=C(C)C)OC
inactive: Potency [1] | Potency [2] | Potency [3] | Potency [4] | Potency [6] | Potency [8] | outcome [9] | Potency [11] | outcome [12] | Potency [13] | Potency [14] | outcome [17] | Potency [15] | outcome [16]

Nc1ccc(S(=O)(=O)NC(=O)c2ccccc2)cc1
inactive: Potency [1] | Potency [2] | Potency [3] | Potency [4] | Potency [5] | Potency [6] | outcome [18] | Potency [8] | outcome [9] | Potency [10] | Potency [11] | outcome [12] | Potency [13] | Potency [14] | outcome [17] | Potency [15] | outcome [16]

CCCCC/C=C/CC(=O)OC
inactive: Potency [1] | Potency [2] | Potency [3] | Potency [4] | Potency [5] | Potency [6] | Potency [8] | outcome [9] | Potency [10] | Potency [11] | outcome [12] | Potency [14] | outcome [17] | Potency [15] | outcome [16]

NC(=O)NC(=O)Cc1ccccc1
inactive: Potency [1] | Potency [2] | Potency [3] | Potency [4] | Potency [5] | Potency [6] | outcome [18] | Potency [8] | outcome [9] | Potency [10] | Potency [11] | Potency [13] | Potency [14] | Potency [15] | outcome [16]

COCC(=O)Nc1c(I)c(C(=O)NCC(O)CO)c(I)c(C(=O)N(C)CC(O)CO)c1I (stereo not drawn)
inactive: Potency [19] | Potency [3] | Potency [4] | Potency [5] | Potency [6] | outcome [20] | Potency [7] | outcome [18] | Potency [8] | outcome [9] | Potency [10] | Potency [11] | outcome [12] | Potency [13] | Potency [14] | outcome [17] | Potency [15]

CCC1COC(=O)O1 (stereo not drawn)
inactive: Potency [1] | Potency [2] | Potency [3] | Potency [4] | Potency [5] | Potency [6] | Potency [7] | Potency [8] | outcome [9] | Potency [10] | Potency [11] | outcome [12] | Potency [13] | Potency [15]

Nc1c(NC/C=C\COc2cc(CN3CCCCC3)ccn2)c(=O)c1=O
inactive: activity change, negative = cytotoxicity [1] 3.04% [at 15.8 µM] | activity change, negative = cytotoxicity [2] 1.9% [at 15.8 µM] | activity change, negative = cytotoxicity [3] 8.54% [at 15.8 µM] | cytotoxicity increase [4] -13.1% [at 15.8 µM] | activity change, negative = cytotoxicity [5] -19.8% [at 19 µM] | viability change, negative = cytotoxic [6] -4.94% [at 19 µM] | outcome [18] | activity change, negative = inhibition [8] -4.93% [at 19 µM] | activity change, negative = cytotoxicity [9] 4.37% [at 19 µM] | activity change [12] -1% [at 18.9 µM] | activity change, negative = inhibition [13] 0.103% [at 19 µM] | activity change, negative = cytotoxicity [15] -0.565% [at 19 µM] | activity change, negative = cytotoxicity [16] 1.31% [at 19 µM]
active: Potency [10] 5.17 µM | Potency [11] 5.17 µM
